Source: PubChem BioAssay (National Center for Advancing Translational Sciences (NCATS))
The list is not random: actives were taken first. Their share in the collection is about 7.3%.
Luc counter: Counterscreen for Luciferase (Kinase-Glo TM) Inhibition; Luciferin 4-monooxygenase (Photuris pensylvanica), Q27757; Kinase-Glo luciferase, ATP luminescence, 8 min; Potency, µM (doses to about 38.3 µM), for inactives: at the highest dose activity change, negative = inhibition, hits mostly inhibitors; 200,000 tested, 0.28% active; AID 1379, 2008; further: on the % scale 0 is the no-effect control and ±100 the full control effect; nearly all actives have a fitted effect of over 60% in size
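Light output from Kinase-Glo luciferase with luciferin and 10 uM ATP in 50 mM imidazole pH 7.2, KCl, MgCl2, Tween 20, BSA; compound pin-delivered, 8-min ambient incubation, then luminescence read.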
NPC1 prom act: qHTS Assay for NPC1 Promoter Activators; Huh7 NPC1 promoter luciferase reporter, 24 h; Potency, µM (top dose mostly 9.22 µM), inactives show at the highest dose activation, most hits filed as activators; 320,000 tested, 2.4% active; AID 485313, 2010; further: % of control where 0% means no effect; nearly all actives have a fitted effect of over 60% in size
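Quantitative HTS used a cell-based reporter: Huh7 cells stably bearing the NPC1 promoter upstream of luciferase were treated with compounds for 24 h, and promoter activation was read as luminescence.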
Rab9 prom act: qHTS Assay for Rab9 Promoter Activators. Huh7 Rab9 promoter-luciferase reporter, luminescence, 24 h. Potency, µM (titrated, usually from 9.22 µM), for inactives: top-dose activation, negative = inhibition, hits mostly activators. 320,000 tested, 2.8% active; further: % of control where 0% means no effect; nearly all actives have a fitted effect of over 60% in size
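Luminescence from Amplite-detected luciferase (10 minutes, ambient) reports Rab9 promoter activation. Before that, stable Rab9-luciferase Huh7 cells (1500/well, reduced-serum OP-MEM I plus 10% FBS) were exposed to compound for 24 hours at 37C.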
SMN2 splice up: qHTS Assay for Enhancers of SMN2 Splice Variant Expression. HEK293 SMN2-luciferase splicing reporter, luminescence, 30-36 h. Potency, µM (top dose mostly 46.1 µM), without a hit: at the highest dose activity change, positive = activation, usual class: activators. 210,000 tested, 2.8% active; further: % of control where 0% means no effect; nearly all actives have a fitted effect of over 55% in size
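qHTS luciferase splicing reporter: luminescence rises when SMN2 exon 7 is included in transfected HEK293 cells. Compound exposure lasted 30-36 h at 37C, with 4.5 mM final sodium butyrate as control, followed by a ONE-Glo read.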
FLuc modulator: qHTS profiling assay for firefly luciferase inhibitor/activator using purifed enzyme and Km concentrations of substrates (counterscreen for miR-21 project). Luciferin 4-monooxygenase (Photinus pyralis), P08659. 360,000 tested, 6.9% active. Potency, µM (doses to about 57.5 µM), for the others: top-dose activity change, negative = inhibition, hits mostly inhibitors. purified FLuc, Km substrates, luminescence inhibition;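 further: plate controls were vehicle for no effect and reference inhibitor for full effect; nearly all actives have a fitted effect of over 55% in size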
Target sequence (P08659 whole entry, looked up): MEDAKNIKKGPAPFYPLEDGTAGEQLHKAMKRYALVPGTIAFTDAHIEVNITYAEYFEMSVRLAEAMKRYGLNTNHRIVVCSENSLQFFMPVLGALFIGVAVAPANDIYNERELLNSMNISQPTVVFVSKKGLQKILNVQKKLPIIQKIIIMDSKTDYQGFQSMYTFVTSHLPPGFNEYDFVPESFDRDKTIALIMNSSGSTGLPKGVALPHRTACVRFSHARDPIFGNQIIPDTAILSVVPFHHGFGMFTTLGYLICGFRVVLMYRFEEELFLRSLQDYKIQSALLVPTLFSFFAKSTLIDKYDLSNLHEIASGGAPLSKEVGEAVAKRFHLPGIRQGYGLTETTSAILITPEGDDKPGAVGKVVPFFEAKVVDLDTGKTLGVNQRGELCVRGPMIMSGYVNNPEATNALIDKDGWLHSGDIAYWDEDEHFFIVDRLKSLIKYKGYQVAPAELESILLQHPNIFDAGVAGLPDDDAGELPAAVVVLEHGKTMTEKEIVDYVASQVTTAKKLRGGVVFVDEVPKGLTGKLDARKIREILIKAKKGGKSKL
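Purified P. pyralis luciferase (10nM final) with 10uM D-luciferin and 10uM ATP (Km levels) in 50mM Tris acetate pH 7.5, 10mM Mg acetate, 0.01% Tween-20, 0.05% BSA; qHTS 6-point titration, ~60 µM downward; luminescence read.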
* marks the source's active call; other numbers are inactive results; ? = inconclusive; . = not tested or not shown; [ ] = another dose, or the depositor's remark. The call rests on the fitted dose curve; in most records, active means well fitted curve in the direction sought with a large enough effect; inconclusive means small, poorly fitted or top-dose-only effect, or another doubt; inactive means no such curve, though single readings can be large; an effect the other way counts as inactive or inconclusive. Potency means the concentration at half of the fitted maximal effect.

SMILES	Luc counter	NPC1 prom act	Rab9 prom act	SMN2 splice up	FLuc modulator
N#Cc1ccccc1COC(=O)c1cc(=O)c2ccccc2o1	.	-2%	-5%	.	?
COc1ccc(/C=C/C(=O)c2ccoc2)cc1	-7%	20%	23%	-15%	4.3µM*
N#Cc1cnc2nc(SCc3ccccc3)nn2c1	.	1.4µM*	?	.	-17%
CNc1nc(Nc2ccc(Br)cc2)nc(N)c1[N+](=O)[O-]	2%	?	3.5µM*	11%	-4%
CCn1c(/C=C/c2ccccc2C)nc2ccccc2c1=O	.	0%	3%	.	?
COc1ccc(CCNC(=O)CCCn2c(=O)c3ccccc3n(CC(=O)Nc3c(C)cc(C)cc3C)c2=O)cc1OC	.	.	.	-5%	-20%
COC(CNC(=O)c1ccc2c3c(onc13)-c1ccccc1C2=O)OC	.	?	?	.	15µM*
O=c1cc(-c2ccc(O)cc2)oc2cc(O[C@H]3OC(CO)C(O)C(O)C3O)cc(O)c12 (stereo partly drawn)	0%	.	.	?	.
O=C(O)CSc1nnc(NC(=O)c2ccc3c(c2)OCO3)s1	-8%	-4%	-3%	-28%	1.9µM*
COC(=O)COc1ccc2c(c1)O/C(=C\c1ccco1)C2=O	.	1%	13%	.	3.4µM*
COc1cccc(NC(=O)CSc2nc3c(oc4ccccc43)c(=O)[nH]2)c1	-4%	7%	-3%	29%	3.8µM*
CCOC(=O)c1nn(-c2ccc([N+](=O)[O-])cc2)cc1O	.	-2%	-5%	.	?
Cc1noc(C)c1C(=O)Nc1nc2ccc(Cl)cc2s1	.	?	?	.	2.4µM*
CCOc1cccc(C=Nc2cc(C)cc(C)c2O)c1O	-3%	3%	9%	14%	27µM*
Cc1nc2ccc(C(=O)Nc3ccc4nc[nH]c4c3)cc2[nH]1	.	1%	-4%	.	?
O=C(/C=C/Nc1ccc(Br)cc1F)c1ccco1	13µM*	1.1µM*	0.71µM*	1.1µM*	0.24µM*
COCCn1c(C)cc(C(=O)CSc2n[nH]c(N)n2)c1C	-6%	13%	21%	1%	?
Cc1cc2ncc(-c3cccs3)nc2cc1C	.	0.89µM*	4µM*	.	0.34µM*
O=C(NOCc1ccccc1)c1ccc(Cl)cc1	.	0.71µM*	0.5µM*	.	1.2µM*
COc1cccc(NC(=O)Nc2ccc3c(c2)CCC3)c1	.	2.2µM*	1.6µM*	.	4.3µM*
COc1ccc(CNc2oc(-c3ccc(COc4ccc(Cl)cc4)o3)nc2C#N)cc1	.	.	.	.	-3%
COc1ccccc1N(Cc1ccccc1)S(=O)(=O)c1cccc(C(=O)Nc2cc(C)ccn2)c1	.	?	?	.	0.67µM*
CCOc1ccccc1CNc1nc2nc(C)cc(C)n2n1	.	.	.	5%	0%
O=C(NCCc1c[nH]c2ccccc12)c1ccc(Cl)cc1	.	1.8µM*	2.8µM*	.	11µM*
O=C(Nc1cccc(Cl)c1)c1ccc2ncsc2c1	.	4µM*	3.5µM*	.	19µM*
SMILES	Luc counter	NPC1 prom act	Rab9 prom act	SMN2 splice up	FLuc modulator
COc1ccccc1C(=O)NCCc1nc2ccccc2n1C	1%	-4%	-5%	-1%	6%
CCOC(=O)c1ccccc1NC(=O)CN1CCCN(Cc2cccc(Cl)c2)S1(=O)=O	.	.	.	.	0%
COC(=O)C(=Cc1ccc(-c2ccsc2C(=O)OC)o1)C(=O)OC	.	7%	21%	.	11µM*
O=C(CCCCCn1c(=O)[nH]c2ccccc2c1=O)NCc1cccc(Cl)c1	.	.	.	.	2%
CCS(=O)(=O)N1CCc2cc(C(=O)Nc3cc([N+](=O)[O-])ccc3C)ccc21	.	.	.	.	1%
Cc1ccc(C(=O)c2cc3ccccc3o2)cc1[N+](=O)[O-]	-1%	?	2.8µM*	-4%	7.6µM*
COc1ccc(NC2=C(NC(C)=O)C(=O)c3ccccc3C2=O)cc1	.	-1%	-1%	.	-21%
Cc1cccc(Cn2c(SCc3ccc(C(=O)NCc4cccs4)cc3)nc3cccnc32)c1	.	.	.	.	-15%
O=C(Nc1ccccc1)c1cc2ccccc2c(=O)s1	-6%	?	2.8µM*	?	11µM*
O=C(CSc1nnc(-c2ccncc2)o1)Nc1cc(F)ccc1F	.	2.8µM*	2.8µM*	.	-22%
CCCN(CCC)C(=O)Cn1c(=O)n(-c2cccc(OC)c2)c(=O)c2c(C)c(C(=O)N(C)C)sc21	.	.	.	.	2%
COc1ccc(N/C=C\C(=O)c2ccc(Br)cc2)cc1OC	-2%	?	?	?	?
O=C(Nc1cccc([N+](=O)[O-])c1)C1C2CCCCC21 (stereo not drawn)	.	2%	15%	.	-9%
CCOC(=O)c1c(C)[nH]c(N=Nc2ccc(C)cc2)c1C	-6%	1µM*	1.4µM*	13µM*	3.8µM*
CCOc1cc(C2Nc3ccccc3C(=O)N2c2ccccc2)c(Br)cc1OCC(=O)O (stereo not drawn)	5%	-2%	-2%	14%	0%
O=c1[nH]c(=S)c2[nH]c(=O)n(-c3ccccc3)c2[nH]1	-5%[7.66 µM]	.	.	-4%[9.22 µM]	.
O=C(Nc1ccc(Cl)cn1)c1ccccc1F	-12%	.	.	16µM*	4.3µM*
CC(C)(C)c1ccc(C(=O)Nc2nnc(C3=COCCO3)o2)cc1	.	-3%	-2%	.	21µM*
COc1ccc(Cl)cc1C(=O)Nc1ccc(NC(=O)c2ccco2)cc1	-2%	0%	1%	-3%	1%
CC(C)n1c(O)c(/C=C2\C=Nc3ccccc32)sc1=Nc1ccccc1	-1%	-5%	0%	-15%	-2%
CN(C)c1ccc(/C=N/NC(=O)Cn2nnc3ccccc32)cc1	0%	-3%	3%	25%	?
COc1ccc(N2CCN(S(=O)(=O)c3ccc(F)c(C(=O)Nc4ccccc4Cl)c3)CC2)cc1	.	.	.	.	3%
COc1ccc(-c2cc(-c3ccc(Cl)cc3)n[nH]2)c(O)c1	.	1.8µM*	2.5µM*	.	6µM*
COc1ccc(NC(=O)c2ccccc2NC(=O)COc2ccccc2)cc1	15%	-2%	2%	19%	-1%
